# Experimental data published in article PMC4552634, “A New Set of Chemical Starting Points with Plasmodium falciparum Transmission-Blocking Potential for Antimalarial Drug Discovery” (PLoS ONE, 2015).
# Like-named read-outs stand apart in the source and are kept apart here. In all, about 13,000 compounds went through this assay and about 3,200 (25%) showed an effect of 50% or more. The list shows a part of the results.
# Tested on: P. falciparum stage V gametocytes
# Set-up: BacTiter-Glo ATP luminescence viability of purified stage V gametocytes in 384-well plates, per cent inhibition versus DMSO
# Conditions: 48 h, 5 µM, inhibitor
Structure (SMILES),% Inhibition,% Inhibition (% Inhibition)
CCCCc1ccc(CCNCCCCCCNCCc2ccc(O)c(O)c2)cc1 [TCMDC-131281],122.8%,–
CCC(=O)c1c(C)n(-c2ncnc3c2nc(C)n3-c2ccc(C)cc2C)c2ccccc12 [TCMDC-136513],51.77%,–
C=CCN(C(=O)c1ccc(Cl)c([N+](=O)[O-])c1)c1nc(-c2ccccc2)cs1 [TCMDC-124436],137%,–
CCN1CCC(N(Cc2ccc(-c3ccc(C(F)(F)F)cc3)cc2)C(=O)Cn2nc(C)c(=O)cc2SCc2ccc(F)cc2)CC1 [TCMDC-141284],72.73%,–
CCCN(C(=O)c1ccccc1C)c1nnc(-c2cccc(C)c2)s1 [TCMDC-124387],20.16%,–
CN(C)S(=O)(=O)c1cc(-c2ccc3nccc(-c4cccc(S(N)(=O)=O)c4)c3c2)cnc1N [TCMDC-134230],96.42%,–
CCc1cn2c3c(cc(C(=O)N[C@@H](Cc4cccc(Cl)c4)[C@H](O)CNC4CC4)cc13)N(C)S(=O)(=O)CC2 [TCMDC-135648],29.4%,–
Cn1nc(-c2cccc(CNC3CCc4ccccc43)c2)c2cnc(NC3CCCC3)nc21 (stereo not drawn) [TCMDC-135030],-10.51%,–
O=C(Nc1ccc(-c2cccc(-c3nc4ccccc4[nH]3)c2)cc1)c1cnn2cccnc12 [TCMDC-136863],-40.98%,–
Cc1cc2[nH]c(-c3ccc(C(=O)NCCCN4CCN(c5cccc(Cl)c5)CC4)cc3F)nc2cc1Cl [TCMDC-140029],-4.793%,–
Cc1cccc2[nH]c(-c3cccc(-c4ccc(NC(=O)Cc5cnc[nH]5)cc4)c3)nc12 [TCMDC-136951],17.26%,–
CN1CCN(c2ccnc3ccc(NC(=O)Cc4ccc(Br)c5ccccc45)cc23)CC1 [TCMDC-139254],0.9853%,–
COc1ccc(NC(=O)c2ccc(Br)c(C)c2)cc1N1CCN(CCCCc2ccccc2)CC1 [TCMDC-139035],-7.283%,–
CCCCNC(=O)[C@H](Cc1ccccc1)NC(=O)c1ccc(O)c(-c2ccc(Cl)c(Cl)c2)c1 [TCMDC-140840],16.49%,–
c1csc(-c2nc(N3CCCCC3)ncc2-c2ccsc2)n1 [TCMDC-125370],9.865%,–
CC(C)COc1ccc(Cl)cc1Cc1nc(-c2nc3ccc(CN(C)C)cc3[nH]2)co1 [TCMDC-136809],-8.138%,–
COc1cc2c(cc1N(C(C)C)S(=O)(=O)c1sc3ccc(Cl)cc3c1C)CCNCC2 [TCMDC-141465],91.42%,–
Cc1cc(N(CCO)CCCN2CCCCC2)nc(Nc2ccc(Cl)cc2)n1 [TCMDC-137444],33.27%,–
CCN(CC)CCN(Cc1ccc(-c2ccc(C(F)(F)F)cc2)cc1)C(=O)Cn1c(CCc2ccc(F)cc2)nc(=O)c2ccccc21 [TCMDC-140943],79.23%,–
O=C(Nc1ccc2c(c1)CCC2)N[C@H]1CCN(CCCCCNC(=O)C2CC2c2ccc(Cl)c(Cl)c2)C1 (stereo partly drawn) [TCMDC-136264],5.581%,–
COc1ccc(-c2cccc(NC(=O)c3cccc(C#N)c3)c2)cc1CN(C)CCN(C)C [TCMDC-133339],13.46%,–
CCC(C)Oc1ccc2nc(N)nc(N)c2c1Cl (stereo not drawn) [TCMDC-137760],3.28%,–

Structure (SMILES),% Inhibition,% Inhibition (% Inhibition)
CC(C)[C@H](NC(=O)c1ccc(O)c(-c2cccc(C(F)(F)F)c2)c1)C(=O)NCCN1CCCCC1 [TCMDC-140815],44.47%,–
NCCCCNc1cc(-c2ccnc(Nc3cccc(Cl)c3)n2)ccn1 [TCMDC-134683],70.36%,–
COC(=O)c1cccc(CNCc2ccc(-c3ccc(-c4nc5cc(C(F)(F)F)ccc5[nH]4)s3)cc2)c1.O=C(O)C(F)(F)F [TCMDC-132958],-50.86%,–
CC(Cc1ccc(OCCOc2ccccc2)cc1)NCC(O)c1cccc(Cl)c1 (stereo not drawn) [TCMDC-138939],12.28%,–
NC1=NC2(CCCC2)N(c2ccc(Cl)cc2)C(N)=N1 [TCMDC-137719],0.5076%,–
Cc1ccc(NC(=O)c2ccc(CN3CCCN(CC4CCCCC4)CC3)cc2)cc1F [TCMDC-136393],-36.95%,–
COc1cc(CNCCCCCCNCc2cc(OC)c(OC)c3ccccc23)c2ccccc2c1OC [TCMDC-137981],104.3%,–
FC(F)(F)c1ccc(CNC2CCN(CC3CCCCC3)CC2)cc1 [TCMDC-141661],-50.93%,–
FC(F)(F)c1cnc(Sc2nnc(-c3ccncc3)o2)c(Cl)c1 [TCMDC-123767],83.92%,–
Cc1ccc(O)cc1Nc1ccnc2cc(-c3csc(CN(C)CCN(C)C)n3)ccc12 [TCMDC-138458],49.52%,–
CC(=O)N(Cc1ccccc1-c1ccc(CNCCc2ccccc2)cc1)C1CCN(Cc2ccccc2)CC1 [TCMDC-140525],102.9%,–
CC(C)[C@@H](NC(=O)NC1CCC(CCN2C3CCC2CC(OC(=O)C(CO)c2ccccc2)C3)CC1)C(O)(c1ccccc1)c1ccccc1 (stereo partly drawn) [TCMDC-136458],45.88%,–
O=C(Nc1ccnc2ccccc12)NC1CCN(CCc2ccccc2)CC1 [TCMDC-139687],38.02%,–
CCC(Cc1ccccc1)c1cc(O)c(Cc2ccc(-c3ccccc3)cc2)c(=O)o1 (stereo not drawn) [TCMDC-140730],-3.123%,–
COc1cc(F)c2nccc([C@@H](O)CN3CCC(NCc4ccc5c(n4)NC(=O)CS5)CC3)c2c1 [TCMDC-141566],6.174%,–
COc1ccccc1/C=C/C(=O)NC1CCC(CCN2CCc3ccc(-c4cc(C)no4)cc3CC2)CC1 (stereo not drawn) [TCMDC-139975],80.37%,–
CCOC(=O)c1ccc(NC(=O)Nc2ccc(Cn3ncc(N4CCCNCC4)c(Cl)c3=O)cc2)cc1 [TCMDC-133330],-19%,–
CCCN(CCCCCCN(CCC)CCc1ccc(O)c(O)c1)CCc1ccc(O)cc1 [TCMDC-131259],-3.325%,–
CCOc1ccc2nc3cc(NC(=O)c4ccco4)ccc3c(N)c2c1 [TCMDC-125004],120.6%,–
Cc1cccc2[nH]c(-c3ccc(-c4cccc(CN5CCN(c6ccncc6)CC5)c4)cc3)nc12 [TCMDC-132913],17.14%,–
COc1cc(OC)cc(C(=O)Nc2ccc(Nc3nc(C)cc(N(C)C)n3)cc2)c1 [TCMDC-124726],23.32%,–
Cc1cc(NN=Cc2ccccc2F)c2cccc(C)c2n1 [TCMDC-142068],-42.7%,–

Structure (SMILES),% Inhibition,% Inhibition (% Inhibition)
CC(CNC(=N)c1cccc(C(=N)NCC(C)Oc2cccc(C3CCCCC3)c2)n1)Oc1cccc(C2CCCCC2)c1.Cl (stereo not drawn) [TCMDC-137455],116.2%,–
Cc1cccc2nc(-c3ccc(-c4ccc(NC(=O)Nc5cccc(C#N)c5)cc4)s3)[nH]c12 [TCMDC-133189],17.89%,–
OCC1CCN(Cc2cccc(C#Cc3cc4ncnc(Nc5ccc(OCc6cccc(F)c6)c(Cl)c5)c4s3)n2)CC1 [TCMDC-138841],11.44%,–
Cc1cc2nc(-c3ccc(SCC(=O)Nc4ccc5c(c4)OCCO5)nc3)[nH]c2cc1C [TCMDC-125353],21.88%,–
Cc1cc(O)c(C(C)C)cc1C1(c2cc(C(C)C)c(O)cc2C)OC(=O)c2ccccc21 [TCMDC-123951],-40.8%,–
O=C(Nc1ccc(Cl)cc1)Nc1cccc(-c2cc(CNCCc3ccccc3)oc2-c2ccncc2)c1 [TCMDC-135557],-5.534%,–
COc1ccccc1-c1ccc(CNC(=O)C(CN2CCN(C)CC2)c2ccccc2)cc1 (stereo not drawn) [TCMDC-136897],12.07%,–
N#Cc1ccc2c(c1)CCN(CCC1CCC(NC(=O)/C=C/c3ccc(F)c4ccccc34)CC1)CC2 (stereo not drawn) [TCMDC-139664],-16.56%,–
N#Cc1cccc(NC(=O)Nc2ccc(-c3csc(-c4nc5ccccc5[nH]4)c3)cc2)c1 [TCMDC-133188],30.15%,–
Cc1cc(CNCC(CCNc2cc(=O)c3ccccc3[nH]2)NCc2cc(Br)cc(Br)c2)oc1C (stereo not drawn) [TCMDC-140347],61.99%,–
C/C(=C\C(=O)NC1CC1)c1ccccc1OCc1ccccc1 [TCMDC-137859],-0.1612%,–
Cc1cccc2[nH]c(-c3ccc(-c4cccc(NC(=O)c5cnn6cccnc56)c4)cc3)nc12 [TCMDC-136865],23.94%,–
CCN(CC)C(=O)C1CCCN(C(=O)Nc2cc(C(F)(F)F)cc(C(F)(F)F)c2)C1 (stereo not drawn) [TCMDC-124042],-75.6%,–
Cn1c(O)c(N=NC(=S)N2CCOCC2)c2ccccc21 [TCMDC-138076],88.31%,–
Cc1c(N)ccc2[nH]c(-c3ccc(N)cc3)nc12 [TCMDC-124242],91.56%,–
NC(=O)c1cc2nc(Nc3ccc(F)cc3)nc(NC3CCC3)c2[nH]1 [TCMDC-137003],-67.45%,–
O=C(Nc1ccc(Cn2ncc(N3CCCNCC3)c(Cl)c2=O)cc1)Nc1ccc(-c2ccccc2)cc1 [TCMDC-141928],–,-32.1%
COc1ccc(-c2c3c(=O)n(C)c(=O)n(C)c3c3nnc4ccccc4n23)cc1 [TCMDC-125099],-11.53%,–
O=C(Nc1ccc(Cn2ncc(N3CCCNCC3)c(Cl)c2=O)cc1)Nc1ccc(-c2ccccc2)cc1 [TCMDC-141927],–,-25.81%
CCCCCCc1cc2cc(-c3csc(C=Cc4ccccc4)n3)c(=O)oc2cc1O [TCMDC-125662],-11.21%,–
COc1ccc(Cl)cc1N1CCN(CCCNC(=O)c2ccc(-c3nc4cc(Cl)c(C)cc4[nH]3)c(F)c2)CC1 [TCMDC-140030],-22.25%,–
COc1ccc2nccc([C@@H](O)CN3CCC(NC(=O)/C=C/c4cccc(-c5ccccc5)c4)CC3)c2c1 [TCMDC-141043],-22.17%,–
